Experiment [1] is described as follows: CCTE_Shafer_MEA_dev_AB: CCTE's Alamar Blue Assay for Cytotoxicity in the Neural Network Formation Assay, Shafer Lab (AID 2284083; active = hit-call score of the fitted dose curve at least 0.9, where 1 is the maximum;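 also: resazurin reduction fluorescence as viability of cultured neurons; twelve days of exposure from plating with re-dosing on DIV 5 and 9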). The gist of the method:
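Fluorescent resazurin reduction serves as the viability read-out, with DMSO as negative control and baseline. Cells were primary rat cortical neurons grown on MEA plates and dosed from day 0 to day 12, treatment renewed on DIV 5 and 9.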
A general note: Resazurin is reduced to fluorescent resorufin, in cell work by metabolically active cells.

Experiment [2] can be described thus: CCTE_Shafer_MEA_dev_mutual_information_norm: CCTE's Neural Network Formation Assay for Mutual Information Normalization, Shafer Lab (AID 2284091).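 As to AC50: mutual information between electrodes summarised as area under curve across four recording days; potency is for a decrease in mutual information relative to DMSO.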 The gist of the method: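 Neurons from rat cortex were seeded at 1.5 x 10^5 cells/well onto PEI-coated MEAs in a laminin drop, then exposed to compound from day 0 for twelve days. Network recordings on four days gave mutual information, summarised by AUC relative to DMSO.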

The nature of experiment [3]: CCTE_Shafer_MEA_dev_correlation_coefficient_mean: CCTE's Neural Network Formation Assay for Mean Correlation Coefficient, Shafer Lab (AID 2284093).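 As to AC50: well mean pairwise spike train correlation integrated as AUC over recording days 5 to 12; potency fitted for loss of correlation relative to DMSO vehicle wells.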 In a few lines: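 Read-out: well-mean correlation coefficient of spike trains between electrode pairs, collapsed over four recording days as trapezoidal area-under-the-curve. Developing rat cortical neuron networks grown on MEAs received test chemical continuously from plating.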

Experiment [4] is described as follows: CCTE_Mundy_HCI_Cortical_Synap_Neur_Matur_NeuriteSpotCountPerNeuriteLength: CCTE's Synaptogenesis and Neurite Maturation Assay in rat cortical cells for Neurite Spot Count per Neurite Length, Mundy Lab (AID 2284210). The gist of the method: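 Read-out: synaptophysin puncta counted along MAP2-stained neurites, normalised to neurite length, by automated high-content imaging. Rat cortical cells; AraC DIV 5; chemical dosing DIV 7; termination DIV 12. DMSO baseline.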

A short description of experiment [5]: UKN2_HCS_IMR90_neural_migration: University of Konstanz (UKN) Leist Lab Neural Crest Cell Migration Assay in human induced IMR90 Pluripotent Stem Cells (UKN2) (AID 2284204). The following applies: actives raise or lower the signal. The gist of the method:
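Stopper-exclusion migration (cMINC), human iPSC-derived neural crest cells; N2-S + EGF/FGF; compound added 24 h post-stopper removal, 24 h exposure. Readout: calcein-AM/Hoechst 30 min, HCS fluorescence imaging; bidirectional fitting, DMSO baseline.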

Experiment [6] in a line: IUF_NPC1b_proliferation_BrdU_72hr: Leibniz Research Institute for Environmental Medicine (IUF) 72-hour Neural Progenitor Cell Bromodeoxyuridine (BrdU) Proliferation Assay (NPC1b) (AID 2284207). The gist of the method:
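Luminescent BrdU ELISA measured DNA synthesis during the last 16 h of a 72 h exposure of primary human neural progenitor spheres grown with EGF and FGF. Signal was fitted relative to DMSO controls.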

Experiment [7] is described as follows: IUF_NPC1a_proliferation_area_72hr: Leibniz Research Institute for Environmental Medicine (IUF) 72-hour Neural Progenitor Cell Proliferation Area Assay (NPC1a) (AID 2284208). In a few lines:
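hNPC spheres (human fetal cortex, GW 16-19), one per poly-Hema U-bottom well; EGF+FGF medium; dosed day 0, no re-dosing; 72 h, 37C, 5% CO2; phase-contrast sphere area; DMSO = baseline; minus-GF = positive ctrl.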

Experiment [8] in a line: IUF_NPC1_viability_72hr: Viability Assessment at 72 hours in the Leibniz Research Institute for Environmental Medicine (IUF) Neural Progenitor Cell Proliferation Assay (NPC1) (AID 2284209). In a few lines:
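Three-day continuous exposure of human neural progenitor spheres under EGF/FGF-driven proliferation; cell viability scored by alamar blue signal versus DMSO.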

The nature of experiment [9]: UKN5_HCS_SBAD2_neurite_outgrowth: University of Konstanz (UKN) Leist Lab Neurite Outgrowth Assay in human iPSC-derived immature Dorsal Root Ganglia Neurons (UKN5) (AID 2284070). Conditions: actives raise or lower the signal. In a few lines:
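Neurite outgrowth is quantified as calcein-AM-labelled neurite area in human iPSC-derived peripheral neurons treated for 24 h, starting 1 h after plating in medium with CHIR99021 (1.5 uM), SU5402 (5 uM) and DAPT (5 uM).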

Experiment [10] is described as follows: UKN4_HCS_LUHMES_neurite_outgrowth: University of Konstanz (UKN) Leist Lab Neurite Outgrowth Assay in human LUHMES cells (UKN4) (AID 2284206). Conditions: actives raise or lower the signal. On the procedure:
UKN4_HCS_LUHMES is a cell-based, multiplexed-readout assay screening for neurite outgrowth and cell viability that uses LUHMES, a human central nervous system cell line, with measurements taken at […] after chemical dosing in a microplate: 96-well plate. UKN4, also referred to as NeuriTox, is an assay that uses LUHMES neuronal precursors as a model of dopaminergic neuronal differentiation. Following a 2-day differentiation period, cells are exposed to chemicals for 24 hr and neurite area is evaluated as a marker of neurite outgrowth using high-content imaging of cells stained with calcein AM. Cell viability is assessed using stain Hoechst H-33342.UKN4_HCS_LUHMES_neurite_outgrowth is an assay component measured from the UKN4_HCS_LHUMES assay. It is designed to make measurements of neurite outgrowth, a form of morphology reporter, as detected with Fluorescence intensity signals by HCS Fluorescent Imaging.The assay endpoint UKN4_HCS_LUHMES_neurite_outgrowth was analyzed with bidirectional fitting relative to DMSO as the negative control and baseline of activity. Using a type of morphology reporter, gain or loss-of-signal activity can be used to understand developmental effects. To generalize the intended target to other relatable targets, this assay endpoint is annotated to the neurodevelopment intended target family, where the subfamily is neurite outgrowth. […]

Here are results for 26 compounds from PubChem BioAssay (EPA / NIEHS).

Inconclusive results are not listed. The source holds several records for some structures; these can differ, active in one and inactive in another. Activity calls are given as the source filed them. The calls were made as follows, unless noted: active = hit-call score of the fitted dose curve at least 0.9, where 1 is the maximum; inactive = score below 0.9.

Consider `OCC(F)(F)C(F)(F)C(F)(F)C(F)(F)C(F)(F)C(F)(F)C(F)(F)C(F)(F)C(F)(F)C(F)(F)C(F)(F)F`, for which the concentration at half-maximal activity (AC50) – broadly, the concentration at which the activity in the assay is half-maximal – was 18.9 µM (active) in experiment [1], 4.61 µM (active) in experiment [2] and 8.06 µM (active) in experiment [3]. Also, the result in experiment [1], in experiment [2] and in experiment [3] was inactive.
Turning to `O=C(OC(=O)C(F)(F)C(F)(F)F)C(F)(F)C(F)(F)F`, the outcome in experiment [1], in experiment [2] and in experiment [3] was inactive.
Regarding `CN(Cc1cnc2nc(N)nc(N)c2n1)c1ccc(C(=O)N[C@@H](CCC(=O)O)C(=O)O)cc1`, the AC50 was 0.0389 µM (active) in [1], 0.0191 µM (active) in [2] and 0.0189 µM (active) in experiment [3]. Besides, the result in experiment [4] was inactive.
Consider `O=C(C=C(O)C(F)(F)F)C(F)(F)F`, for which the compound was called inactive in [2] and in [3].
For the compound `O=CC(F)(F)C(F)(F)C(F)(F)C(F)F`, the compound was classed as inactive in [2] and in experiment [3].
Consider `C=CC(F)(F)C(F)(F)C(F)(F)C(F)(F)F`, for which the outcome in [1], in experiment [2] and in experiment [3] was inactive.
For `O=P(O)(O)CCC(F)(F)C(F)(F)C(F)(F)C(F)(F)C(F)(F)C(F)(F)C(F)(F)C(F)(F)F`, the values for the half-maximal activity concentration (AC50) in experiment [1], in [2] and in [3] were 8.79 µM (active), 4.31 µM (active) and 6.27 µM (active), respectively.
As to `O=P(O)(O)CCC(F)(F)C(F)(F)C(F)(F)C(F)(F)C(F)(F)C(F)(F)F`, the compound was classed as inactive in experiment [1], in [2] and in experiment [3].
As for `O=C(CC(=O)C(F)(F)C(F)(F)C(F)(F)F)c1cccs1`, the AC50 in experiment [1] is 9.02 µM (active); in [3], 7.75 µM (active). Besides, the compound was called inactive in experiment [2].
For `CC(C)c1c(C(=O)Nc2ccccc2)c(-c2ccccc2)c(-c2ccc(F)cc2)n1CC[C@@H](O)C[C@@H](O)CC(=O)O`, the AC50 in experiment [1] was 0.0258 µM (active); in experiment [2], 0.00793 µM (active); in experiment [3], 0.00805 µM (active); in [6], 1.7 µM (active); in experiment [4], 6.94 µM (active). Besides, the compound was classed as inactive in [5], in [7] and in experiment [8].
Consider `CN(CCO)S(=O)(=O)C(F)(F)C(F)(F)C(F)(F)C(F)(F)C(F)(F)C(F)(F)C(F)(F)C(F)(F)F`, for which the compound was classed as inactive in experiment [2] and in experiment [3].
Turning to `O=CC(F)(F)C(F)(F)C(F)(F)F`, the compound was called inactive in experiment [1], in [2] and in experiment [3].
`NC(C(F)(F)F)C(F)(F)F`: the outcome in experiment [1], in experiment [2] and in [3] was inactive.
In the case of `O=C(O)CCC(F)(F)C(F)(F)C(F)(F)C(F)(F)C(F)(F)F`, the compound was called inactive in experiment [2] and in [3].
As to `O=C(F)C(F)(F)C(F)(F)C(F)(F)C(F)F`, the result in experiment [1], in [2] and in [3] was inactive.
For the compound `FCOC(C(F)(F)F)C(F)(F)F`, the outcome in experiment [1], in experiment [2] and in [3] was inactive.
`O=C(F)C(F)(F)C(F)(F)C(F)(F)C(=O)F`: the outcome in [1], in [2] and in [3] was inactive.
As for `O=C(O)C(F)(F)OC(F)(F)C(F)(F)OC(F)(F)C(F)(F)OC(F)(F)C(F)(F)C(F)(F)C(F)(F)F`, the compound was called inactive in experiment [1], in experiment [2] and in experiment [3].
Consider `FC(F)=C(F)C(F)(F)C(F)(F)C(F)(F)C(F)F`, for which the outcome in experiment [2] and in experiment [3] was inactive.
`CC(=O)Nc1ccc(O)cc1`: the compound was classed as inactive in experiment [1], in experiment [2], in [3], in experiment [6], in experiment [7] and in [8]. The result in [4] was inactive.
`O=C(CCCN1CCC(O)(c2ccc(Cl)cc2)CC1)c1ccc(F)cc1`: the AC50 in experiment [9] is 20.2 µM (active); in experiment [2], 0.163 µM (active); in experiment [3] it was 1.74 µM (active); in [10], 13.1 µM (active); in experiment [4] it was 50 µM (active). Besides, the call in experiment [1], in [5], in experiment [6], in experiment [7] and in [8] was inactive.
`COC(=O)C(F)(F)C(F)(F)C(F)(F)C(F)(F)C(F)(F)F`: the result in experiment [2] and in [3] was inactive.
For the compound `CN(C)CCOC(c1ccccc1)c1ccccc1`, the outcome in [1] and in [2] was inactive. Further, the AC50 in experiment [3] was 15.5 µM (active).
For the compound `O=C1NS(=O)(=O)c2ccccc21`, the compound was classed as inactive in experiment [2], in experiment [3], in experiment [6], in experiment [7], in [8] and in experiment [4].
Consider `Nc1ccn([C@@H]2O[C@H](CO)[C@@H](O)C2O)c(=O)n1` (stereo partly drawn), for which the AC50 is 0.611 µM (active) in experiment [9], 0.969 µM (active) in experiment [1], 0.0744 µM (active) in experiment [2] and 0.0919 µM (active) in experiment [3]. Also, the outcome in experiment [5], in experiment [10] and in [4] was inactive.
Regarding `COC(=O)C(F)(F)C(F)(F)C(F)(F)F`, the call in experiment [2] and in experiment [3] was inactive.
